Measurements: the supplement of paper PMC4466140

How the values were obtained:
Test in all cases: SPOT peptide array binding signal intensity (averaged, normalized) (arbitrary units (background-subtracted, floor 0; scale differs between SH3 domains)); higher = stronger binding of the SH3 domain to the peptide
[1] = molecular target: AgAbp1
How it was run: (§1)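 Spot intensities were captured after detection with anti-GST antibody, an HRP-linked anti-mouse secondary and luminol, and quantified with Genespotter. The probes were GST-fused SH3 domains from four yeast species, produced in E. coli BL21(DE3), purified on glutathione Sepharose and incubated at 10 μg/ml overnight at 4°C on cellulose-bound synthetic 15-mer peptides with cysteines replaced by serines. Binding signal is the normalized, background-subtracted spot intensity averaged over replicates, and its arbitrary units differ between domains.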

[2] = molecular target: AgBbc1
How it was run: as §1

[3] = molecular target: AgBem1-D1
How it was run: as §1

[4] = molecular target: AgBzz1-D1
How it was run: as §1

[5] = molecular target: AgBzz1-D2
How it was run: as §1

[6] = molecular target: AgCyk3
How it was run: as §1

[7] = molecular target: AgFus1
How it was run: as §1

[8] = molecular target: AgHof1
How it was run: as §1

[9] = molecular target: AgHse1
How it was run: as §1

[10] = molecular target: AgLsb1
How it was run: as §1

[11] = molecular target: AgLsb4
How it was run: as §1

[12] = molecular target: AgMyo5
How it was run: as §1

[13] = molecular target: AgNbp2
How it was run: as §1

[14] = molecular target: AgRvs167
How it was run: as §1

[15] = molecular target: AgSho1
How it was run: as §1

[16] = molecular target: AgSla1-D1-D2
How it was run: as §1

[17] = molecular target: AgSla1-D3
How it was run: as §1

[18] = molecular target: CaAbp1-D1
How it was run: as §1

[19] = molecular target: CaAbp1-D2
How it was run: as §1

[20] = molecular target: CaBbc1
How it was run: as §1

[21] = molecular target: CaBem1-D1
How it was run: as §1

[22] = molecular target: CaBzz1-D1
How it was run: as §1

[23] = molecular target: CaBzz1-D2
How it was run: as §1

[24] = molecular target: CaCyk3
How it was run: as §1

[25] = molecular target: CaFus1
How it was run: as §1

[26] = molecular target: CaHof1
How it was run: as §1

[27] = molecular target: CaHse1
How it was run: as §1

[28] = molecular target: CaLsb1
How it was run: as §1

[29] = molecular target: CaLsb4
How it was run: as §1

[30] = molecular target: CaMyo5
How it was run: as §1

[31] = molecular target: CaNbp2
How it was run: as §1

[32] = molecular target: CaRvs167
How it was run: as §1

[33] = molecular target: CaRvs167-3
How it was run: as §1

[34] = molecular target: CaSho1
How it was run: as §1

[35] = molecular target: CaSla1-D1-D2
How it was run: as §1

[36] = molecular target: CaSla1-D3
How it was run: as §1

[37] = molecular target: ScAbp1
How it was run: as §1

[38] = molecular target: ScBbc1
How it was run: as §1

[39] = molecular target: ScBem1-D1
How it was run: as §1

[40] = molecular target: ScBzz1-D1
How it was run: as §1

[41] = molecular target: ScBzz1-D2
How it was run: as §1

[42] = molecular target: ScCyk3
How it was run: as §1

[43] = molecular target: ScFus1
How it was run: as §1

[44] = molecular target: ScHof1
How it was run: as §1

[45] = molecular target: ScHse1
How it was run: as §1

[46] = molecular target: ScLsb1
How it was run: as §1

[47] = molecular target: ScLsb2
How it was run: as §1

[48] = molecular target: ScLsb3
How it was run: as §1

[49] = molecular target: ScLsb4
How it was run: as §1

[50] = molecular target: ScMyo3
How it was run: as §1

[51] = molecular target: ScMyo5
How it was run: as §1

[52] = molecular target: ScNbp2
How it was run: as §1

[53] = molecular target: ScPex13
How it was run: as §1

[54] = molecular target: ScRvs167
How it was run: as §1

[55] = molecular target: ScSho1
How it was run: as §1

[56] = molecular target: ScSla1-D1-D2
How it was run: as §1

[57] = molecular target: ScSla1-D3
How it was run: as §1

[58] = molecular target: SpAbp1-D1
How it was run: as §1

[59] = molecular target: SpBbc1
How it was run: as §1

[60] = molecular target: SpBzz1-D1
How it was run: as §1

[61] = molecular target: SpBzz1-D2
How it was run: as §1

[62] = molecular target: SpCyk3
How it was run: as §1

[63] = molecular target: SpHof1
How it was run: as §1

[64] = molecular target: SpHof1-2
How it was run: as §1

[65] = molecular target: SpHof1-3
How it was run: as §1

[66] = molecular target: SpHse1
How it was run: as §1

[67] = molecular target: SpLsb1
How it was run: as §1

[68] = molecular target: SpLsb4
How it was run: as §1

[69] = molecular target: SpMyo1
How it was run: as §1

[70] = molecular target: SpNbp2
How it was run: as §1

[71] = molecular target: SpPex13
How it was run: as §1

[72] = molecular target: SpRvs167
How it was run: as §1

[73] = molecular target: SpSla1-D1-D2
How it was run: as §1

[74] = molecular target: SpSla1-D3
How it was run: as §1

## IAPIPMPKPNPTHIS
[1]
  SPOT peptide array binding signal intensity: ≤ 0
[2]
  SPOT peptide array binding signal intensity: ≤ 0
[3]
  SPOT peptide array binding signal intensity: 7
[4]
  SPOT peptide array binding signal intensity: ≤ 0
[5]
  SPOT peptide array binding signal intensity: 4
[6]
  SPOT peptide array binding signal intensity: ≤ 0
[7]
  SPOT peptide array binding signal intensity: 44.5
[8]
  SPOT peptide array binding signal intensity: ≤ 0
[9]
  SPOT peptide array binding signal intensity: 12
[10]
  SPOT peptide array binding signal intensity: ≤ 0
[11]
  SPOT peptide array binding signal intensity: ≤ 0
[12]
  SPOT peptide array binding signal intensity: ≤ 0
[13]
  SPOT peptide array binding signal intensity: 61.5
[14]
  SPOT peptide array binding signal intensity: 0.333
[15]
  SPOT peptide array binding signal intensity: 32
[16]
  SPOT peptide array binding signal intensity: ≤ 0
[17]
  SPOT peptide array binding signal intensity: 4.5
[18]
  SPOT peptide array binding signal intensity: ≤ 0
[19]
  SPOT peptide array binding signal intensity: 28.5
[20]
  SPOT peptide array binding signal intensity: ≤ 0
[21]
  SPOT peptide array binding signal intensity: 48.5
[22]
  SPOT peptide array binding signal intensity: ≤ 0
[23]
  SPOT peptide array binding signal intensity: 9.75
[24]
  SPOT peptide array binding signal intensity: ≤ 0
[25]
  SPOT peptide array binding signal intensity: 170
[26]
  SPOT peptide array binding signal intensity: 0.5
[27]
  SPOT peptide array binding signal intensity: 33.8
[28]
  SPOT peptide array binding signal intensity: ≤ 0
[29]
  SPOT peptide array binding signal intensity: 51
[30]
  SPOT peptide array binding signal intensity: 3
[31]
  SPOT peptide array binding signal intensity: 430
[32]
  SPOT peptide array binding signal intensity: ≤ 0
[33]
  SPOT peptide array binding signal intensity: ≤ 0
[34]
  SPOT peptide array binding signal intensity: 305
[35]
  SPOT peptide array binding signal intensity: 58.5
[36]
  SPOT peptide array binding signal intensity: 52.5
[37]
  SPOT peptide array binding signal intensity: ≤ 0
[38]
  SPOT peptide array binding signal intensity: ≤ 0
[39]
  SPOT peptide array binding signal intensity: ≤ 0
[40]
  SPOT peptide array binding signal intensity: ≤ 0
[41]
  SPOT peptide array binding signal intensity: ≤ 0
[42]
  SPOT peptide array binding signal intensity: ≤ 0
[43]
  SPOT peptide array binding signal intensity: 56
[44]
  SPOT peptide array binding signal intensity: ≤ 0
[45]
  SPOT peptide array binding signal intensity: ≤ 0
[46]
  SPOT peptide array binding signal intensity: ≤ 0
[47]
  SPOT peptide array binding signal intensity: ≤ 0
[48]
  SPOT peptide array binding signal intensity: ≤ 0
[49]
  SPOT peptide array binding signal intensity: ≤ 0
[50]
  SPOT peptide array binding signal intensity: ≤ 0
[51]
  SPOT peptide array binding signal intensity: ≤ 0
[52]
  SPOT peptide array binding signal intensity: 158
[53]
  SPOT peptide array binding signal intensity: 22.2
[54]
  SPOT peptide array binding signal intensity: 0.333
[55]
  SPOT peptide array binding signal intensity: 158
[56]
  SPOT peptide array binding signal intensity: 0.5
[57]
  SPOT peptide array binding signal intensity: 81.5
[58]
  SPOT peptide array binding signal intensity: 8.5
[59]
  SPOT peptide array binding signal intensity: ≤ 0
[60]
  SPOT peptide array binding signal intensity: 37.5
[61]
  SPOT peptide array binding signal intensity: 0.5
[62]
  SPOT peptide array binding signal intensity: ≤ 0
[63]
  SPOT peptide array binding signal intensity: ≤ 0
[64]
  SPOT peptide array binding signal intensity: 7
[65]
  SPOT peptide array binding signal intensity: ≤ 0
[66]
  SPOT peptide array binding signal intensity: 217
[67]
  SPOT peptide array binding signal intensity: ≤ 0
[68]
  SPOT peptide array binding signal intensity: 92.5
[69]
  SPOT peptide array binding signal intensity: 0.5
[70]
  SPOT peptide array binding signal intensity: 29
[71]
  SPOT peptide array binding signal intensity: 2
[72]
  SPOT peptide array binding signal intensity: ≤ 0
[73]
  SPOT peptide array binding signal intensity: ≤ 0
[74]
  SPOT peptide array binding signal intensity: 32

## WTQRRGPLVVYAEDN
[1]
  SPOT peptide array binding signal intensity: ≤ 0
[2]
  SPOT peptide array binding signal intensity: 7
[3]
  SPOT peptide array binding signal intensity: 102
[4]
  SPOT peptide array binding signal intensity: 11
[5]
  SPOT peptide array binding signal intensity: 22.5
[6]
  SPOT peptide array binding signal intensity: 0.5
[7]
  SPOT peptide array binding signal intensity: 35.5
[8]
  SPOT peptide array binding signal intensity: 15.5
[9]
  SPOT peptide array binding signal intensity: 20.5
[10]
  SPOT peptide array binding signal intensity: 4
[11]
  SPOT peptide array binding signal intensity: 17.5
[12]
  SPOT peptide array binding signal intensity: 3
[13]
  SPOT peptide array binding signal intensity: ≤ 0
[14]
  SPOT peptide array binding signal intensity: 1.17
[15]
  SPOT peptide array binding signal intensity: 4
[16]
  SPOT peptide array binding signal intensity: 20
[17]
  SPOT peptide array binding signal intensity: 2
[18]
  SPOT peptide array binding signal intensity: ≤ 0
[19]
  SPOT peptide array binding signal intensity: ≤ 0
[20]
  SPOT peptide array binding signal intensity: 27.2
[21]
  SPOT peptide array binding signal intensity: 3
[22]
  SPOT peptide array binding signal intensity: 286
[23]
  SPOT peptide array binding signal intensity: 142
[24]
  SPOT peptide array binding signal intensity: 18
[25]
  SPOT peptide array binding signal intensity: 190
[26]
  SPOT peptide array binding signal intensity: 1.5
[27]
  SPOT peptide array binding signal intensity: 6.25
[28]
  SPOT peptide array binding signal intensity: 6.5
[29]
  SPOT peptide array binding signal intensity: 29.5
[30]
  SPOT peptide array binding signal intensity: 26
